High-throughput results from PubChem.
Compounds with a hit are over-represented: about 4.6% of the library has one in this group of screens.
TRHR ag: qHTS for Small Molecule Agonists and Allosteric Enhancers of Human TRH Receptor: Primary Screen for Agonists; Thyrotropin-releasing hormone receptor (Homo sapiens), P34981; TRHR cells, calcium flux fluo-8, FDSS agonist mode; activation, % at 2 µM; actives 0.18% (n = 360,000); also: 0% is about no effect
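Fluo-8-loaded TRHR cells; 10 s baseline, compound added, kinetic Ca2+ fluorescence read 1/s, agonist mode.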
D1 agonist: Allosteric Agonists of the Human D1 Dopamine Receptor: qHTS | HEK293 T-REx D1 cells, calcium flux, agonist mode | actives 1% (n = 360,000) | activation, % at 2 µM | D(1A) dopamine receptor (Homo sapiens), P21728; also: 0% is about no effect
Target sequence (P21728 whole entry, looked up): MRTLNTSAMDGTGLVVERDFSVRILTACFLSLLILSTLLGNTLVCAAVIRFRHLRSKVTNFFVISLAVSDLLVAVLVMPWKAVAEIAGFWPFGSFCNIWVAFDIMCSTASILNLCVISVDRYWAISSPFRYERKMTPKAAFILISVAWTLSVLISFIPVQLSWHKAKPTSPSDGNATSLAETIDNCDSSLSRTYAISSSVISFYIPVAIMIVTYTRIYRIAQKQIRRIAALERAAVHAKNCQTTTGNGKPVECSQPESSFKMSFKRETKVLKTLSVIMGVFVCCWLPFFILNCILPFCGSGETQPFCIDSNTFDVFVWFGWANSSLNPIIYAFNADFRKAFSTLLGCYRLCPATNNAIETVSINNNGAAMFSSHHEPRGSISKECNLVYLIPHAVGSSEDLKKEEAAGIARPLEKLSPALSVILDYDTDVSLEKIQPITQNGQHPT
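Inducible HEK293 T-REx D1 cells, force-coupled to calcium signalling, were plated at 4000 cells/well with tetracycline and held overnight at 30 C. After no-wash calcium dye loading, compound-evoked calcium rise over 180 s flagged agonists.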
TRHR enhancer: qHTS for Small Molecule Agonists and Allosteric Enhancers of Human TRH Receptor: Primary Screen for Enhancers; TRHR cells, fluo-8 calcium fluorescence, EC20 TRH enhancement; enhancement, % at 2 µM; actives 0.66% (n = 360,000); in the data active = enhancement above about 30%; also: 0% is about no effect
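Enhancer read-out: after compound pinning and an initial kinetic agonist-mode read, an EC20 of TRH (10 nM final) was injected and fluo-8 calcium signal (Ex 480/Em 530) followed at 1 s/cycle for 100 cycles in TRHR-expressing cells.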
D1 potentiator: Potentiators of Human D1 Dopamine Receptor: qHTS; D(1A) dopamine receptor (Homo sapiens), P21728; HEK293 TREx D1 cells, calcium flux, dopamine EC20 potentiation; potentiation, % at 10 µM; actives 0.036% (n = 360,000); AID 504651, 2011; in the data active = potentiation above about 30%; also: 0% is about no effect
D1 antagonist: Antagonist of Human D 1 Dopamine Receptor: qHTS; D(1A) dopamine receptor (Homo sapiens), P21728; activity change, negative = inhibition, % at 10 µM; actives 3.2% (n = 360,000); HEK293 TREx D1 cells, calcium flux, dopamine EC80; active compounds read low; AID 504652, 2011; in the data active = activity change below about -30%; also: % is scaled to controls: 0 for no effect and ±100 for the full control effect
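Cells carrying a force-coupled, tetracycline-inducible human D1 receptor report calcium flux. Each well gets a 10 s baseline, compound with 180 s monitoring, then an EC80 dopamine stimulus with a second 180 s kinetic read.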
Starred values were filed as active, the others as inactive; . = no result shown; ! = not confirmed by another sample. Rule as the data show it, unless noted: active = activation above about 30%; inactive = the rest.

SMILES	TRHR ag	D1 agonist	TRHR enhancer	D1 potentiator	D1 antagonist
Cc1ccccc1Nc1nnc(SCc2cc(=O)n3ccsc3n2)s1	-0.2	4.6	8.2	8.2	-54.1*
CCCCN(CCCC)CCNC(=O)Cn1nc(CC)n2c(cc3sc(C)cc32)c1=O	0.2	-0.4	5.6	-3.0	29.9
CN(C)CC(CCC(CN(C)C)C(=O)c1ccccc1)C(=O)c1ccccc1 (stereo unspecified)	0.9	3.1	2.4	0.0	6.0
CCSc1ncc(Cl)c(C(=O)N(Cc2ccc(C(C)(C)C)cc2)C2CCS(=O)(=O)C2)n1 (stereo unspecified)	0.6	3.8	-4.6	-0.1	-2.9
O=C(NCCCN1CCCC1=O)c1cccc(NS(=O)(=O)c2ccccc2)c1	0.1	3.5	3.4	2.6	6.9
CCC(O)CNc1nc(-n2nc(C)cc2C)nc2sc3c(c12)CCCC3 (stereo unspecified)	-0.3	0.5	4.4	-7.8	2.9
CC1CCN(CCn2c(=S)[nH]c3cc4c(cc3c2=O)OCO4)CC1	-0.4	0.8	-3.3	2.6	3.5
CCCCCOC(=O)C1=C(C)NC(=O)NC1c1ccc(N(C)C)cc1 (stereo unspecified)	-0.4	2.5	0.7	0.2	28.6
Cc1nc(Nc2ccccc2)sc1C(=O)c1ccc(F)cc1	-0.3	-0.4	1.0	-3.4	-5.8
COc1cccc(-c2nc(CS(=O)(=O)CC(=O)Nc3ccc(F)cc3F)c(C)o2)c1	-0.1	4.2	30.5*	-6.3	-4.4
COc1ccc(CCNc2nnc(Sc3nnnn3-c3ccccc3)s2)cc1OC	-0.5	3.2	18.4	-5.6	-52.7*
Cc1cccc(NC(=O)CC2SC(=NC3CCCCC3)NC2=O)c1 (stereo unspecified)	0.1	1.6	3.3	-1.1	-33.0*
Cn1ncc(-c2ccno2)c1C(=O)O	0.3	37.4*	2.4	-0.3	-6.3
COc1ccc(C)cc1NC(=O)CN(c1ccc(F)cc1)S(C)(=O)=O	-1.0	-0.6	9.7	0.6	2.0
Cc1cc(NC(=O)N2CC=C(c3c[nH]c4ccccc34)CC2)ccc1Br	3.4	2.8	4.6	-1.4	-16.0
Cc1c(Cl)cccc1NC(=O)C(=O)NCCc1csc(-c2cccc(F)c2)n1	1.2	14.4	-2.9	0.9	14.9
CCc1ccc(C2c3c(oc4ccc(F)cc4c3=O)C(=O)N2c2nc(C)c(C(=O)OC)s2)cc1 (stereo unspecified)	0.9	0.0	4.2	-9.9	-69.3*
Cc1ccccc1CNS(=O)(=O)c1ccccc1[N+](=O)[O-]	-0.5	1.3	32.1*	-3.9	6.1
COc1ccc2nc3oc(C(=O)Nc4cccc(C(F)(F)F)c4)cc3cc2c1	0.4	0.0	1.1	-3.9	22.2
Nc1c(S(=O)(=O)c2cccc(Cl)c2)c2nc3ccccc3nc2n1/N=C/c1ccc(O)c(O)c1	0.8	0.6	1.0	-4.9	-33.9*
CCCC(=O)Nc1ccc2nc(SCC(=O)Nc3ccc(N4CCOCC4)c(Cl)c3)sc2c1	-0.8	2.4	12.8	0.1	-18.1
COc1ccc(-c2nc3nc(C)cc(Nc4ccc(C(C)=O)cc4)n3n2)cc1	-0.9	3.5	-4.7	1.4	-1.1
O=C(C1CCC(=O)N(C2CC2)C1)N1CCC(Oc2cccc(F)c2)CC1 (stereo unspecified)	0.6	-0.7	2.6	-6.2	-36.7*
O=C(CC1C(=O)N(c2ccccc2)C(=O)N1Cc1ccc(F)cc1)Nc1cccc(F)c1 (stereo unspecified)	0.1	1.1	-7.2	-0.9	-4.2
C=CCN1C(=O)/C(=C2/Sc3ccccc3N2CC)SC1=S	-0.1	4.5	-1.2	-1.4	16.2
SMILES	TRHR ag	D1 agonist	TRHR enhancer	D1 potentiator	D1 antagonist
CC(=O)c1cn(Cc2ccccc2)c(=O)n(Cc2ccc(F)cc2)c1=O	0.4	5.7	1.2	-2.9	-0.8
O=c1cc(CN2CCN(S(=O)(=O)c3ccccc3)CC2)nc2sc(-c3ccccc3Cl)nn12	-0.7	-0.3	1.4	2.5	1.1
CCN1C(=NCc2ccc(OC)cc2)N[C@@H](c2ccccc2)[C@H](C(=O)OC)[C@H]1C	0.2	3.3	30.8*	3.3	-2.4
COCCNC(=S)N1CCC(C(=O)c2ccc3c(c2)OCCO3)CC1	0.0	6.6	2.8	-2.8	9.5
O=C(O)c1c(Cl)c(Cl)c(Cl)c(Cl)c1C(=O)N1CCOCC1	0.9	4.1	-0.2	-2.6	-35.5*
COc1ccc(N2CCN(C(CNC(=O)C(=O)NCCCN(C)C)c3cccnc3)CC2)cc1 (stereo unspecified)	0.2	1.2	-2.0	-1.8	-35.1*
Fc1ccc(C2=NC(c3cccc(C(F)(F)F)c3)=Nc3ccccc3N2)cc1	4.0	7.9	-1.9	-2.2	9.1
Cn1c(SCC(=O)c2ccc(F)cc2)nnc1-c1ccccc1Br	-1.0	-0.4	-9.3	-4.5	-6.0
Cn1c(SCC(=O)N2CCCc3ccccc32)ncc(C(=O)Nc2ccccc2)c1=O	0.3	0.0	-4.6	4.2	.
Cc1cc(=O)[nH]c(SCC(=O)N2CCN(c3ccccc3)CC2)n1	0.0	0.6	-1.0	-0.8	-4.5
Cc1ccc(CNC(=O)c2ccc(OCC3CCCO3)cc2)cc1 (stereo unspecified)	-0.4	2.0	6.2	-5.8	-70.7*
O=C(NNC(=S)NCc1ccccc1)c1ccc(Br)cc1	-0.3	2.7	-0.3	1.0	-11.9
CCCCCCCCCCOC(=O)Cn1c(COc2cccc(C)c2)[n+](C)c2ccccc21	0.1	116.0*	-6.1	7.5	-18.9
O=C(CN1C(=O)NC2(CCCC2)C1=O)Nc1cc(S(=O)(=O)N2CCOCC2)ccc1OCC(F)(F)F	0.4	2.4	-6.9	-1.0	-49.9*
O=C(Nc1ccc(Cl)cc1)c1ccc(-n2cccn2)c([N+](=O)[O-])c1	-0.3	18.6	-4.5	-2.8	-32.2*
O=S(=O)(c1ccccc1)N1CCN(C(=S)Nc2ccc(F)cc2)CC1	0.0	3.2	-1.1	-2.2	0.2
